What was measured:
Details in all cases: concentration: 1 μM, replicates: in singlicate; n = 1
MRCKA = test system: MRCKA
MRCKB = test system: T1, MRCKB
T1 construct: gene CDC42BPB

MST1R = test system: MST1R
MST1 = test system: T2, MST1
T2 construct: gene STK4

MST2 = test system: T3, MST2
T3 construct: gene STK3

MST3 = test system: T4, MST3
T4 construct: gene STK24

MST4 = test system: MST4
MTOR = test system: MTOR
MUSK = test system: MUSK
MYLK2 = test system: MYLK2
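Note: KINOMEscan kinase panel screen.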

| SMILES | %Inh (MRCKA) [%] | %Inh (MRCKB) [%] | %Inh (MST1R) [%] | %Inh (MST1) [%] | %Inh (MST2) [%] | %Inh (MST3) [%] | %Inh (MST4) [%] | %Inh (MTOR) [%] | %Inh (MUSK) [%] | %Inh (MYLK2) [%] |
| --- | --- | --- | --- | --- | --- | --- | --- | --- | --- | --- |
| Clc1ccc(-c2cc(-c3c[nH]nc3-c3ccccn3)ccn2)cc1 [GW681251] | 0 | 1 | 0 | 0 | 0 | 0 | 0 | 20 | 12 | 0 |
| Nc1nccc2scc(-c3ccc4c(c3)CCN4C(=O)Cc3cc(F)ccc3F)c12 [GSK2587663] | 15 | 0 | 35 | 8 | 3 | 15 | 0 | 4 | 10 | 0 |
| Cl.Cn1ccc(-c2cccc(Nc3ccnc4cc(-c5nccs5)ccc34)c2)n1 [GW525701] | 37 | 0 | 29 | 0 | 0 | 0 | 0 | 35 | 0 | 0 |
| Cc1ccc(O)cc1Nc1cc(C(F)(F)F)nc2ccc(-c3ccncc3)cc12 [GW630823] | 0 | 0 | 19 | 0 | 44 | 18 | 0 | 0 | 0 | 4 |
| FC(F)(F)c1ccc(-c2nn3ncccc3c2-c2ccnc(Nc3cccc(C(F)(F)F)c3)n2)cc1 [GW828205] | 31 | 17 | 0 | 0 | 21 | 0 | 0 | 0 | 0 | 0 |

— publication PMC5540273 (PLoS ONE, 2017)
